In PubChem BioAssay AID743497 (The Scripps Research Institute Molecular Screening Center, 2014):
Unmarked numbers belong to inactive results. Active and inactive are the calls of the source.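 The calls were made as follows: active = IC50 of 10 µM or lower; inactive = IC50 above 10 µM.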

Assay: small molecules binding CAG repeat RNA – biochemical, fluorescence, dose response, MedChem round 1, SAR follow-up (AID 743497)
Details: r(CAG) RNA 1x1 AA loop, TO-PRO-1 displacement fluorescence

Q: For NC(=O)c1cc(NC(=O)/C=C/c2cn(-c3ccccc3)nc2-c2ccc(F)cc2)c(F)cc1F, which IC50 is on record?
A: Its IC50 is over 29.9 µM.

Q: With CCN1CCN(C(=O)/C=C/c2cn(-c3ccccc3)nc2-c2ccccc2)CC1 as the molecule, how does the IC50 read?
A: The IC50 was over 29.9 µM.

Q: For O=C(/C=C/c1cn(-c2ccccc2)nc1-c1ccc2ccccc2c1)Nc1ccc(C(=O)O)cc1, which IC50 is on record?
A: Its IC50 is 2.18 µM (active).

Q: Which IC50 does the source give for Cc1c(C(=O)Nc2ccc(S(=O)(=O)N(C)Cc3ccccc3)cc2)oc2ccc(F)cc12 here?
A: The IC50 was over 29.9 µM.

Q: For O=C(/C=C/c1cn(-c2ccccc2)nc1-c1ccccc1)NCc1ccccc1, which IC50 is on record?
A: Its IC50 is over 29.9 µM.

Q: With CCN(c1ccccc1)S(=O)(=O)c1ccc(NC(=O)c2oc3ccc(F)cc3c2C)cc1 as the molecule, how does the IC50 read?
A: The IC50 was over 29.9 µM.

Q: For Cc1c(C(=O)Nc2ccc(S(=O)(=O)Nc3ncccn3)cc2)oc2ccc(F)cc12, which IC50 is on record?
A: The IC50 was over 29.9 µM.

Q: Which IC50 does the source give for Cc1c(C(=O)Nc2ccc(S(=O)(=O)NCCCN3CCOCC3)cc2)oc2ccc(F)cc12 here?
A: The IC50 was over 29.9 µM.

Q: Which IC50 does the source give for O=C(/C=C/c1cn(-c2ccccc2)nc1-c1ccccc1)Nc1cc(S(=O)(=O)N2CCCC2)ccc1Cl here?
A: The IC50 was over 29.9 µM.

Q: For CN1C(=O)/C(=C/c2cn(-c3ccccc3)nc2-c2ccccc2)c2ccccc21, which IC50 is on record?
A: The IC50 was over 29.9 µM.

Q: For CS(=O)(=O)Nc1cc(NC(=O)/C=C/c2cn(-c3ccccc3)nc2-c2ccccc2)ccc1F, which IC50 is on record?
A: The IC50 was 6.38 µM (active).

Q: Which IC50 does the source give for CN(C)CCCNC(=O)/C=C/c1cn(-c2ccccc2)nc1-c1ccccc1 here?
A: Its IC50 is over 29.9 µM.

Q: For CC(=O)NS(=O)(=O)c1ccc(NC(=O)/C=C/c2cn(-c3ccccc3)nc2-c2ccccc2)cc1, which IC50 is on record?
A: Its IC50 is 1.62 µM (active).

Q: For O=C(/C=C/c1cn(-c2ccccc2)nc1-c1ccccc1)NCCO, which IC50 is on record?
A: Its IC50 is over 29.9 µM.

Q: For COc1ccc(-c2nn(-c3ccccc3)cc2/C=C/C(=O)Nc2ccc(C(=O)O)cc2)cc1, which IC50 is on record?
A: Its IC50 is 1.94 µM (active).

Q: Which IC50 does the source give for CCOC(=O)N1CCC(NC(=O)/C=C/c2cn(-c3ccccc3)nc2-c2ccccc2)CC1 here?
A: Its IC50 is over 29.9 µM.

Q: Which IC50 does the source give for CN1CCC(N(C)C(=O)/C=C/c2cn(-c3ccccc3)nc2-c2ccccc2)CC1 here?
A: The IC50 was over 29.9 µM.

Q: With Cc1ccc(-c2nn(-c3ccccc3)cc2/C=C/C(=O)Nc2ccc(S(N)(=O)=O)cc2)cc1 as the molecule, how does the IC50 read?
A: The IC50 was 29.1 µM.

Q: With O=C(/C=C/c1cn(-c2ccccc2)nc1-c1ccccc1)N1CCN(CC(=O)N2CCCC2)CC1 as the molecule, how does the IC50 read?
A: Its IC50 is over 29.9 µM.

Q: Which IC50 does the source give for COC(=O)c1ccc(NC(=O)/C=C/c2cn(CCC#N)nc2-c2ccc(F)cc2)cc1 here?
A: Its IC50 is over 29.9 µM.

Q: With COc1ccc(NC(=O)/C=C/c2cn(-c3ccccc3)nc2-c2ccc(OC)cc2)cc1 as the molecule, how does the IC50 read?
A: The IC50 was over 29.9 µM.

Q: With CN(C)C(=O)C1CCN(C(=O)/C=C/c2cn(-c3ccccc3)nc2-c2ccccc2)CC1 as the molecule, how does the IC50 read?
A: The IC50 was over 29.9 µM.

Q: With Cc1ccc(-c2nn(-c3ccccc3)cc2/C=C/C(=O)Nc2cccc(S(N)(=O)=O)c2)cc1 as the molecule, how does the IC50 read?
A: Its IC50 is over 29.9 µM.

Q: For NS(=O)(=O)c1ccc(NC(=O)/C=C/c2cn(-c3ccccc3)nc2-c2cccc(Cl)c2)cc1, which IC50 is on record?
A: The IC50 was over 29.9 µM.

Q: For N#C/C(=C/c1cn(Cc2ccccc2)nc1-c1cccnc1)C(=O)Nc1ccc(C(=O)O)cc1, which IC50 is on record?
A: The IC50 was 16 µM.

Q: For O=C(/C=C\c1cn(-c2ccccc2)nc1-c1ccc(F)cc1)Nc1ccc(C(=O)O)cc1, which IC50 is on record?
A: The IC50 was 2.15 µM (active).

Q: Which IC50 does the source give for O=C(/C=C/c1cn(-c2ccccc2)nc1-c1ccccc1)NCCc1c[nH]c2ccccc12 here?
A: Its IC50 is over 29.9 µM.

Q: Which IC50 does the source give for COc1ccc(-c2nn(-c3ccccc3)cc2/C=C/C(=O)Nc2cccc(NC(C)=O)c2)cc1OC here?
A: The IC50 was over 29.9 µM.

Q: Which IC50 does the source give for CCN(CC)C(=O)/C=C/c1cn(-c2ccccc2)nc1-c1ccccc1 here?
A: Its IC50 is over 29.9 µM.

Q: With CNC(=O)Cc1ccc(NC(=O)/C=C/c2cn(-c3ccccc3)nc2-c2ccc(F)cc2)cc1 as the molecule, how does the IC50 read?
A: Its IC50 is over 29.9 µM.
